Screening results deposited in PubChem by National Center for Advancing Translational Sciences (NCATS).
The entries come from a sample that favours hits as a whole.
Methyltransferases = Primary Screen for Target Class Profiling of Small Molecule Inhibitors of Methyltransferases; purified enzyme, MTase-Glo SAH luminescence; hits give low values; calls only at 40 µM; 3.9% of 25,000 active; call rule not given here
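Each enzyme was reacted with SAM and its substrate, with compounds tested once at 40 uM; SAH formed was read by MTase-Glo luminescence.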
Calls only; – = inactive; + = active, no number; ! = a repeat was not active.

SMILES	Methyltransferases
COc1cc(CC(=O)O)ccc1O	–
Cc1nc(Nc2n[nH]c3c2CN(C(=O)N[C@H](CN(C)C)c2ccccc2)C3(C)C)c2sccc2n1	+
COc1ccc(-c2cc3n(n2)CC(C)(C(=O)NCc2ccccc2)N(c2cccc(C)c2C)C3=O)cc1 (stereo not given)	–
COc1cc(/C=C/C(=O)OCC2OC(OC3(CO)OC(CO)C(O)C3O)C(O)C(O)C2O)ccc1O (stereo not given)	+
CC(C)c1cc2c(c(O)c1O)[C@@]13CCCC(C)(C)C1[C@@H](O)[C@@H]2OC3=O (stereo not given in full)	+
Cc1cc(NC(=O)NCCN2CCC(O)(Cc3ccccc3)CC2)c2ccccc2n1	+
C[C@@H]1CN(c2ccc(C(=O)N3CCC(N4CCOCC4)CC3)cn2)C[C@H](C)O1	–
CC(CN(C)C)CN1c2ccccc2CCc2ccccc21 (stereo not given)	–
Cc1ccc(-c2noc(-c3cccc(S(=O)(=O)N4CCN(c5cccc(C)c5C)CC4)c3)n2)cc1	–
CC(N)(Cc1ccc(O)c(O)c1)C(=O)O (stereo not given)	+
CCOC(=O)c1cc2n(n1)CC(C)(C(=O)NC1CCCCCC1)N(c1ccc(F)cc1C)C2=O (stereo not given)	–
Cc1ccc(C)c(Cn2nc3n(C)c(=O)c4ccc(C(=O)NCC(C)C)cc4n3c2=O)c1	–
Cc1cc(Cl)ccc1N1C(=O)c2cc(C(C)(C)C)nn2CC1(C)C(=O)NCc1ccccc1 (stereo not given)	–
COc1cc(N2CCC(N3CCN(C)CC3)CC2)ccc1Nc1ncnc(Nc2ccccc2S(=O)(=O)C(C)C)n1	–
Cc1ccc(NC(=O)c2cc3n(n2)CC(C)(C(=O)NC2CCCCCC2)N(C)C3=O)c(Cl)c1 (stereo not given)	–
CC(C)Cn1c(=O)c2ccc(C(=O)NC(C)C)cc2n2c(SCC(=O)NC(C)(C)C)nnc12	–
CCOC(=O)c1cc2n(n1)CC(C)(C(=O)NCc1ccc(F)cc1)N(Cc1cccc(OC)c1)C2=O (stereo not given)	–
CCCC1c2cccn2CCN1C(=O)Nc1ccc(F)c(Cl)c1 (stereo not given)	–
O=C(O)c1cc([N+](=O)[O-])ccc1NCCCc1ccccc1	–
COc1cccc(Nc2nc3c(S(=O)(=O)c4ccc(C)cc4)nnn3c3ccccc23)c1	–
Cc1ccc(CN2C(=O)c3ccc(-c4ccccc4)n3CC2(C)C(=O)NC2CCCCCC2)cc1 (stereo not given)	–
CCN(CC)CCCC(C)Nc1c2ccc(Cl)cc2nc2ccc(OC)cc12 (stereo not given)	+!
CCOC(=O)CNC(=O)N1Cc2c(sc3c2CCCC3)-n2cccc2C1c1ccc(C(C)C)cc1 (stereo not given)	–
CC(C)CCN1C(=O)c2ccccc2CC1(C)C(=O)NC1CCCCCCC1 (stereo not given)	–
C=C1CCC[C@]2(C)CC[C@@](O)(C(=C)C(=O)O)C[C@@H]12	–
SMILES	Methyltransferases
O=C(Cn1ccc2cc(S(=O)(=O)N3CCCC3)ccc21)NCc1cccc(Br)c1	–
CCOC(=O)c1cc2n(n1)CC(C)(C(=O)NCCC(C)C)N(c1cccc(Cl)c1)C2=O (stereo not given)	–
CCOC(=O)c1cc2n(n1)CC(C)(C(=O)NCc1ccc(C)cc1)N(CCc1ccc(SC)cc1)C2=O (stereo not given)	–
CCC(C)NC(=O)c1ccc2c(=O)n(C(C)C)c3nn(CC(=O)Nc4ccc(C)c(F)c4)c(=O)n3c2c1 (stereo not given)	–
CCOC(=O)c1cc2n(n1)CC(C)(C(=O)NC1CCC(C)CC1)N(c1cc(C)cc(C)c1)C2=O (stereo not given)	–
CCOc1ccc(-c2cc3n(n2)CC(C)(C(=O)NCCC(C)C)N(c2ccccc2CC)C3=O)cc1 (stereo not given)	–
Cc1ccc(C(=O)Nc2ccc(S(=O)(=O)O)c3cc(S(=O)(=O)O)cc(S(=O)(=O)O)c23)cc1NC(=O)c1cccc(NC(=O)Nc2cccc(C(=O)Nc3cc(C(=O)Nc4ccc(S(=O)(=O)O)c5cc(S(=O)(=O)O)cc(S(=O)(=O)O)c45)ccc3C)c2)c1	+
CC1(C)CC[C@]2(C(=O)O[C@@H]3O[C@H](CO)[C@@H](O)[C@H](O)[C@H]3O)CC[C@]3(C)C(=CCC4[C@@]5(C)C[C@@H](O)[C@H](O)C(CO)(CO)C5CC[C@]43C)C2[C@@H]1O (stereo not given in full)	+
COc1ccccc1CNC(=O)C1c2c(n(C)c3ccccc23)SCC(=O)N1c1ccc(C)c(C)c1 (stereo not given)	–
CC1(C(=O)NC2CCCCC2)Cn2c(ccc2-c2ccco2)C(=O)N1CCc1ccccc1 (stereo not given)	–
COCCCNC(=O)C1(C)Cn2nc(-c3ccccc3)cc2C(=O)N1c1ccccc1C (stereo not given)	–
CCC(C)NC(=O)c1ccc2c(=O)n(C(C)C)c3nn(CC(=O)NCc4ccc(F)cc4)c(=O)n3c2c1 (stereo not given)	–
O=C(NCCCc1ccccc1)C1CN(C2CCCC2)C(=O)N1 (stereo not given)	–
C[C@@H]1CC[C@]2(C(=O)O)CC[C@]3(C)C(=CCC4[C@@]5(C)C[C@@H](O)[C@H](O)[C@@](C)(CO)C5CC[C@]43C)C2[C@H]1C (stereo not given in full)	–
CCN1CCN(Cc2ccc(C(=O)Nc3ccc(C)c(Oc4ccc5c(c4)CC(=O)N5)c3)cc2C(F)(F)F)CC1	–
COc1cc(C(=O)NC(=S)Nc2cccc(NC(=O)c3ccccc3)c2)cc(OC)c1OC	–
CCC(C)NC(=O)c1ccc2c(=O)n(C3CC3)c3nn(CC(=O)NC4CCCC4)c(=O)n3c2c1 (stereo not given)	–
CC(C)C1c2cccn2CCN1C(=O)Nc1ccccc1F (stereo not given)	–
CCOc1ccccc1CN1C(=O)c2cc(C(C)(C)C)nn2CC1(C)C(=O)NC1CCCCC1 (stereo not given)	–
Cc1nc2c3ccccc3n3c(CCCC(=O)NCCCOC(C)C)nnc3n2n1	–
NS(=O)(=O)OC[C@@H]1C[C@@H](n2ccc3c(N[C@H]4CCc5ccccc54)ncnc32)C[C@@H]1O	+
C[C@@H]1O[C@@H](O[C@H]2[C@H](O[C@H]3[C@H](O[C@H]4CC[C@@]5(C)C(CC[C@]6(C)C5CC=C5[C@@H]7CC(C)(C)C[C@@H](O)[C@]7(C)CC[C@]56C)[C@@]4(C)CO)O[C@H](C(=O)O)[C@@H](O)[C@@H]3O)O[C@H](C(=O)O)[C@H](O)[C@@H]2O)[C@H](O)[C@H](O)[C@H]1O (stereo not given in full)	–
Cc1ccc(Cc2nn3c(SCC(=O)Nc4ccc(C)cc4C)nnc3[nH]c2=O)cc1	–
Cc1ccc(C(=O)C(C)n2nc3n(CC(C)C)c(=O)c4ccc(C(=O)NCC(C)C)cc4n3c2=O)cc1C (stereo not given)	–
CCN1C(=O)c2cc(C(=O)NCCCc3ccccc3)nn2CC1(C)C(=O)NC1CCCC1 (stereo not given)	–
CCn1c(=O)n(CC)c2cc(S(=O)(=O)Nc3ccccc3OC)ccc21	–
CCCNC(=O)c1ccc2c(=O)nc3c(-c4ccc(OC)cc4)n[nH]n3c2c1	–
CC(C)CCn1c(=O)c2ccc(C(=O)NC(C)C)cc2n2c(=O)n(CC(=O)NCc3ccccc3)nc12	–
CC1(C(=O)NC2CCCC2)Cn2c(c(-n3cccc3)c3ccccc32)C(=O)N1CCc1cccs1 (stereo not given)	–
C=C(C(=O)O)C1CC(OC(=O)CC(C)CC)C2(C)CCCC(=C)C2C1 (stereo not given)	–
